Rows were chosen to be rich in hits. Some 14% of all compounds tested hit in one or more screens of this group.
USP17 block – inhibitors of human USP17 deubiquitinase; purified USP17, Ub-rhodamine cleavage fluorescence, 3 h; inhibition, % at 50 µM; 6.5% of 47,000 active
USP10 block – inhibitors of human USP10 deubiquitinase. Ubiquitin carboxyl-terminal hydrolase 10 (Homo sapiens), Q14694. purified USP10, Ub-rhodamine fluorescence, 60 min. inhibition, % at 20 µM. 1.1% of 47,000 active. AID 1645856, 2021
USP8 block – inhibitors of human USP8 deubiquitinase; purified USP8, Ub-rhodamine cleavage fluorescence, 30 min; inhibition, % at 20 µM; 4.2% of 47,000 active
USP28 block – inhibitors of human USP28 deubiquitinase. purified USP28, Ub-rhodamine cleavage fluorescence, 30 min. inhibition, % at 25 µM. 3% of 47,000 active
USP30 block – inhibitors of human USP30 deubiquitinase. Ubiquitin carboxyl-terminal hydrolase 30 (Homo sapiens), Q70CQ3. purified USP30, Ub-rhodamine cleavage fluorescence. inhibition, % at 25 µM. 5.3% of 47,000 active. AID 1645860, 2021
Target sequence (Q70CQ3 whole entry, looked up): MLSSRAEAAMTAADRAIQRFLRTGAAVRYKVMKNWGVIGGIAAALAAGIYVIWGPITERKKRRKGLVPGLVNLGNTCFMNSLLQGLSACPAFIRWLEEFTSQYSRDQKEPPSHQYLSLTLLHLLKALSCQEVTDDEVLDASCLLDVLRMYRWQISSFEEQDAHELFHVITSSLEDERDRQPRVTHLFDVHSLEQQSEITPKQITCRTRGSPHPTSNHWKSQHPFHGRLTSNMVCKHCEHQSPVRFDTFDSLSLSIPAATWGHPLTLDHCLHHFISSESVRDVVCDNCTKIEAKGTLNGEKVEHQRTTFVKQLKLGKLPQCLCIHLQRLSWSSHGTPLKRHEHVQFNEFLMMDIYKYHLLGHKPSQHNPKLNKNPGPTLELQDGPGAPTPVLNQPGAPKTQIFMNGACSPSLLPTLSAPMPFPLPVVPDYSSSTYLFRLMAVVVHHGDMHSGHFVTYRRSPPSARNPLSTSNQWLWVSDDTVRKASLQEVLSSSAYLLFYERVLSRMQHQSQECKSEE
Active calls of the source: *. Cut-off read from the data, not from the text of the source: active = inhibition above about 30%; inactive = the rest.

SMILES	USP17 block	USP10 block	USP8 block	USP28 block	USP30 block
COc1ccc(-n2ccn3c(CCC(=O)NCc4ccccc4)nnc3c2=O)cc1	0	2	19	-3	8
Cc1ccc(-c2cc3nccc(C4CCCNC4)n3n2)cc1 (centres undefined)	1	2	-2	40*	12
COc1cccc(CNC(=O)c2ccc(Cn3cncn3)cc2)c1	8	2	5	7	29
COc1cccc(-n2cnc3cc(C(=O)N4CCCCC4)ccc3c2=O)c1	11	1	19	13	19
Cn1nc(-c2ccccc2)c(CO)c1SCc1ccc(Cl)cc1	16	1	13	3	22
COc1ccc(CNc2n[nH]c(NCc3ccc(OC)c(OC)c3)n2)cc1OC	-4	2	-10	-14	-5
CC(C)(C)c1cc2nc3c(c(=O)n2[nH]1)CN(Cc1ccc(Br)s1)CC3	6	12	40*	5	21
O=C(NCc1ccc(F)cc1)c1cc(OCc2ccccc2)nc2ccccc12	16	2	-64	8	31*
Cn1cc(-c2cnc(-c3ccnn3C)nc2)cc1C(=O)NC1CC1	12	-1	16	5	13
Cc1ccc(S(=O)(=O)N(C)c2nc3nc(C)c(Cl)c(C)n3n2)cc1	18	2	9	13	3
O=C(Nc1ccccc1C(=O)NC1CCSC1)c1ccc([N+](=O)[O-])cc1 (centres undefined)	46*	15	11	9	45*
CCCn1c2ccccc2n2c(C(C)=O)c(-c3ccccc3)nc12	13	8	3	21	17
COc1ccc(/C=C2\CSc3sccc3C2=O)cc1	20	2	11	50*	21
Cc1ccc(C(=O)c2cn(CC(=O)Nc3ccccc3)c3ccc(C)cc3c2=O)cc1	53*	36*	62*	1	14
OC1CCN(c2cc(-c3cccnc3)nc(-c3cccnc3)n2)CC1	4	0	22	9	8
O=c1c2ccccc2nc(N2CCN(Cc3ccccc3)CC2)n1-c1ccccc1	-19	-1	-9	-13	3
O=C(CC(=O)c1c(F)cccc1F)c1ccccc1O	26	3	26	26	30*
O=C(C1CC1)N1CCCCCC1C1CCN(Cc2nc(C3CC3)no2)CC1 (centres undefined)	12	-2	25	2	4
CCn1ccc2c(cc(C(=O)Nc3cccc(F)c3)n2C)c1=O	39*	-3	-7	43*	12
COc1ccc(/C=C2\NC(=O)[C@H]3Cc4ccccc4CN3C2=O)cc1	1	10	46*	-3	-7
COc1cc(OC)cc(N2C(=O)N(CC(=O)c3ccc(Br)cc3)c3ccccc3S2(=O)=O)c1	30*	81*	33*	11	23
O=S1(=O)CCN(Cc2cccnc2)c2c(F)nc(N3CCOCC3)c(F)c21	54*	2	91*	8	-5
O=C(/C=C/c1cccc(F)c1)N1CCc2ccccc21	20	9	42*	8	29
COC(=O)c1cc(NC(=O)COc2ccccc2F)ccc1N1CCOCC1	2	0	2	-1	13
c1ccc2oc(-c3csc(-c4ccc5c(c4)OCCO5)n3)cc2c1	-57	-4	-47	-39	-256
SMILES	USP17 block	USP10 block	USP8 block	USP28 block	USP30 block
COc1ccc(CC(=O)Nc2nc(-c3ccco3)c(-c3ccco3)s2)cc1	65*	-13	73*	32*	-64
O=C(NC(Cc1ccccc1)c1nc2ccccc2[nH]1)c1cc(=O)[nH]c2ccccc12 (centres undefined)	61*	-1	-24	17	56*
Cc1nnc(NC(=O)C2CC(=O)N(CCc3ccc(F)cc3)C2)s1 (centres undefined)	-8	-2	-60	-7	5
O=C(c1ccc(F)cc1)N1CCC2(CC1)COCCN(Cc1ccncc1)C2	-12	-6	-47	-8	-17
CCc1nc2ccc(C(=O)Nc3nc(-c4ccc5c(c4)CCN5C(=O)c4cccc(F)c4)c(C)s3)cc2nc1CC	13	1	11	-3	-41
c1cc(N2CCOCC2)ccc1-c1csc(-c2ccc3c(c2)OCCO3)n1	40*	-4	4	12	-35
Cc1ccc(NC(=O)Nc2ccc(C)n(CC(=O)Nc3cc(C)ccc3C)c2=O)cc1	54*	39*	70*	30*	65*
Cc1ccc(S(=O)(=O)N(CC(=O)Nc2ccc3c(c2)OCCO3)c2ccccc2F)cc1	4	8	12	25	25
O=C(NCc1nnnn1-c1ccc(F)c(F)c1)C1CC(=O)N(c2ccccc2)C1 (centres undefined)	-7	-4	-43	1	-5

Assay outcomes: PubChem, Buhrlage Lab, Dana-Farber Cancer Institute and Novartis Institutes for BioMedical Research (Cambridge, Mass)
